# Assay outcomes as filed in PubChem BioAssay.
# Pf Dd2 growth = Plasmodium falciparum Dd2 growth inhibition; P. falciparum Dd2 growth, SYBR Green, 72 h; Potency, µM (highest dose often 28.9 µM), without a hit: top-dose activity, negative = inhibition, usual class: inhibitors; 4.3% of 120,000 active; AID 1347417; active = well fitted inhibition curve with a large enough effect;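 also: plate controls were DMSO vehicle for no effect and reference drug for full effect; nearly all actives have a fitted effect of over 65% in size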
#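 Infected erythrocytes (Dd2, 0.3% parasitemia, 2.5% hematocrit final) are added to compound in RPMI-1640/Albumax II medium, grown 72 h at 37C in low oxygen, then lysed with saponin/Triton-X containing SYBR Green and read by fluorescence.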
# The depositor's hits bear a star; i = inactive; [ ] = another dose, or the depositor's remark. This excerpt belongs to a sample that is enriched for hits. Potency is read from the fitted curve at half-maximal effect.
SMILES,Pf Dd2 growth
CCc1ccc(CNC(=O)c2ccc(CSc3nc4ccncc4n3Cc3ccccc3)cc2)cc1,10µM*
CN1C(=O)CO[C@H]2CN(Cc3ccc(Cl)cc3)C[C@H]21,-25.0%[44.1 µM]
CN1CCN(CCCNC(=O)c2cnn(-c3ccccc3)c2C2CCN(C(=O)OC(C)(C)C)CC2)CC1,i
COc1ccccc1C(=O)N1CC(c2nnc(-c3ccncc3)o2)C2(CCOCC2)C1 (stereo not drawn),6.1%
COCCn1c(SCC(=O)c2ccc(C)cc2C)nc2cc(C(=O)NC3CCCC3)ccc2c1=O,17.2%
Cc1ccc(C(=O)NC2(C(F)(F)F)N=C(c3ccccc3)N(Cc3ccccc3)C2=O)cc1 (stereo not drawn),i
CCCCCNC(=O)CCN(CC)C(=O)c1cc(C)oc1C,i
CCOCc1nc(C2CCCN(C(=O)COc3ccccc3)C2)no1 (stereo not drawn),18.6%
COc1ccccc1CCN1CCCC(CN(C)C(=O)Nc2ccccc2)C1 (stereo not drawn),2.24µM*
O=C(Nc1ccccc1F)N1CCC2(CCCN(C3CCCCC3)C2=O)C1 (stereo not drawn),-11.9%
Cc1cn2nc(C(=O)N3CCC(NC(=O)c4cccn4C)CC3)cc2c(=O)[nH]1,13.7%
Cc1c(Cl)cccc1NC(=O)c1ccc(C(=O)Nc2cccc(Cl)c2C)cc1,29.6%
CSc1ccccc1NC(=O)c1cnc(-c2ccc(C)cc2)nc1-c1ccncc1,i
CC(Oc1ccccc1)C(=O)N1CCC(n2cc(-c3nc(-c4ccccc4)no3)nn2)C1 (stereo not drawn),63.2%
Cc1cc(N2CCN(C)CC2)nc2ccc(NC(=O)Nc3ccccc3Cl)cc12,3.16µM*
CSc1ccc(CNC(=O)c2noc(-c3ccc(F)cc3)n2)cc1,23.8%
O=C(CC(c1ccccc1)c1ccccc1Cl)N1CCOCC1 (stereo not drawn),-0.8%
CCOc1ccc(Nc2nc(Nc3ccc(OCC)cc3)nc(N3CCOCC3)n2)cc1,-14.9%
Cc1cccc(CNC(=O)c2c(C)noc2-c2ccc(C(C)(C)C)cc2)c1,-11.1%
COCc1nnc(NC(=O)C2c3ccccc3C(=O)N(CC(C)C)C23CCCC3)s1 (stereo not drawn),5.62µM*
CCc1noc(-c2cn(C3CCN(C(=O)C(C)Oc4ccccc4)C3)nn2)n1 (stereo not drawn),191.5%
CN(C)C1CCN(c2ccc(C(=O)N3CCC(N4CCOCC4)CC3)cn2)C1 (stereo not drawn),1.6%
CC[C@H]1CN(C(=O)C(C)(C)C)CC[C@H]1CC(=O)O,19.6%[44.1 µM]
CN1CCC(C(=O)N2Cc3ccccc3CC3(CCN(Cc4cccnc4)C3)C2)CC1 (stereo not drawn),-23.7%
COCCCNC(=O)Cn1cnc2sc(C)c(S(=O)(=O)N3CCN(c4ccccc4OC)CC3)c2c1=O,-12.6%
SMILES,Pf Dd2 growth
COc1cccc(S(=O)(=O)N2CCC(C(=O)N3CCCCCCNC(=O)CC3)CC2)c1,i
COc1ccc(CNC(=O)C[C@@H]2C[C@@H](C(C)C)[C@H](CC#N)C=C2C)cc1,-15.5%[44.1 µM]
N#Cc1cccc(C(=O)NCC(=O)N2CCCCCCNC(=O)CC2c2ccccc2)c1 (stereo not drawn),-23.1%
Cc1ccc(C(=O)NC2CCN(c3cc(-c4ccc(F)cc4)[nH]n3)CC2)cc1C,i
Cc1ccc(C(C)C)c(OCC(=O)NCC2(N(C)C)CCCCC2)c1,2.82µM*
CC(=O)Nc1ccc([C@@H](O)[C@H]2COCC(=O)N2CCCc2ccccc2)cc1,i
CC1(C)[C@H](Cc2cc(COc3ccccc3)on2)C[C@@H]1NC(=O)COc1ccccc1,8.91µM*
CC(=O)N1CCC(C(=O)N2CCC(N3CC(OCC4CC4)C34CCOCC4)CC2)CC1 (stereo not drawn),8.6%
O=C1CC(c2ccccc2)N(C(=O)NCc2ccccc2)CCCCCN1 (stereo not drawn),-1.7%
Cc1noc([C@@H]2CC(F)(F)CN2C(=O)c2cc(C)[nH]n2)n1,27.0%
COc1ccc(CC(=O)N2CCc3cc(OC)c(OC)cc3C2COc2ccc(F)cc2)cc1OC (stereo not drawn),11.2µM*
Cc1noc(C)c1CN1CCCC(COc2ccccc2C(=O)N2CCC(C)CC2)C1 (stereo not drawn),-3.4%
COc1ccc(C(=O)N2CCN(C(=O)COc3ccccc3)CC2)cc1OC,12.0%
CCCCCC(=O)Nc1nc2c(s1)C[C@@H]1[C@](C)(CO)[C@H](O)CC[C@@]1(C)[C@@H]2CC(=O)NC1CCCC1,11.2µM*
CS(=O)(=O)N1CCc2ccc(C(=O)Nc3ccc(Oc4ccccc4)cc3)cc21,-16.2%
O=S(=O)(c1ccc(-c2csc(=Nc3ccc(OC(F)(F)Cl)cc3)n2CCCO)cc1)N1CCCC1,11.2µM*
COCCn1c2c(c(=O)n1-c1ccccc1)CCN(Cc1ccncc1Cl)C2,24.3%[44.1 µM]
COCCNC(=O)[C@H]1C[C@H](Oc2ccccc2)CN1C(=O)NCc1ccccc1,i
CNC(=O)NC[C@H]1CCN(Cc2ccccc2)C[C@H]1N(C)C,-1.5%
O=C(Nc1ccc2oc(-c3ccccc3)nc2c1)c1ccc2ccccc2c1,17.6%
C1CC(C2CCN(C3CCOCC3)CC2)CN1 (stereo not drawn),-10.1%
COCC1(c2n[nH]c(C3CCOCC3)n2)CCC1,-5.6%
O[C@H]1CCCC[C@@H]1NC1CCN(c2nc3ccc(Cl)cc3s2)CC1,3.98µM*
COc1ccc(N2CCN(C(=O)CC3CCCCN(C)C3=O)CC2)cc1 (stereo not drawn),-20.3%
CCN(CC)C(=O)C[C@@H]1c2nc(NC(=O)CC(C)(C)C)sc2C[C@@H]2[C@](C)(CO)[C@H](O)CC[C@]21C,i
SMILES,Pf Dd2 growth
Cc1cccc2c1nc1n2[C@@H](CNC(=O)c2ccc3c(c2)OCO3)COC1,i
Cc1noc(-c2cn(C3CCN(C(=O)c4ccc(OC(F)(F)F)cc4)C3)nn2)n1 (stereo not drawn),-18.3%
COc1ccccc1-c1nnc([C@H]2CCN(C(C)=O)C2)o1,-18.3%[44.1 µM]
Cn1ccc2c(C(=O)NCc3cccnc3)nc(-c3cncnc3)cc21,25.2%[44.1 µM]
O=C(NCc1ccco1)c1ccc2c(c1)N(Cc1ccc(Cl)cc1)C(=O)c1ccccc1S2(=O)=O,i
CCCN1CCN(c2cc3c(cc2F)c(=O)c(S(=O)(=O)c2ccc(CC)cc2)cn3CC)CC1,10µM*
CCC(=O)N1Cc2ccccc2CC2(CCCN2Cc2ccc(OC)cc2)C1 (stereo not drawn),-6.4%
COc1ccccc1N1CCN(C(=O)C2CCN(S(=O)(=O)c3cccc4nonc34)CC2)CC1,6.3%
O=C(c1c(OCC2CC2)cc(=O)n2c1CCOCC2)N1CCN(c2ncccn2)CC1,10.1%
Cc1occc1C(=O)N1CCC(C2CCN(c3ncccn3)CC2)C1 (stereo not drawn),-21.4%
CCN(CC)C1(Cc2cc(CN(C)Cc3ccccc3)on2)COC1,i
COc1ccc(-c2nnc(C[C@@H]3C[C@@H](C(C)C)[C@H](CN(C)CCc4ccccn4)C=C3C)o2)cc1,11.2µM*
O=C(NCc1ccccc1)O[C@H]1COCCN(c2nc3ccccc3o2)C1,-12.6%[44.1 µM]
CCNC(=O)N1CCc2cc(OC)c(OC)cc2C1CNC(=O)C1CC1 (stereo not drawn),-5.4%
Cc1ccc(NC(=O)c2cc(-c3ccc[nH]3)n[nH]2)cc1,i
CCN1c2cc(C(=O)Nc3ccc(SC)cc3)ccc2C(=O)N2CCCCC21 (stereo not drawn),i
